Measured values reported in PubChem BioAssay (EPA / NIEHS).
Calls of active or inactive are those of the source. How the source made its calls: active means hit-call score of the fitted dose curve at least 0.9, where 1 is the maximum; inactive means score below 0.9.

assay: ATG_TAL_CIS: Attagene CIS-FACTORIAL HepG2 Assay for human TAL Basal Promoter (AID 2282966); conditions: HepG2 Attagene cis-factorial TAL promoter reporter; actives raise or lower the signal
Description: ATG_CIS is a cell-based, multiplexed-readout assay that uses HepG2, a human liver cell line, with measurements taken at 24 hours after chemical dosing in a 24-well plate.ATG_TAL_CIS is one of 52 assay component(s) measured or calculated from the ATG_CIS assay. It is designed to make measurements of mRNA induction, a form of inducible reporter, as detected with fluorescence intensity signals by Reverse transcription polymerase chain reaction (RT-PCR) and Capillary electrophoresis technology.Data from the assay component ATG_TAL_CIS was analyzed into 1 assay endpoint. This assay endpoint, ATG_TAL_CIS, was analyzed with bidirectional fitting relative to DMSO as the negative control and baseline of activity. Using a type of inducible reporter, measures of mRNA for gain or loss-of-signal activity can be used to understand the background control at the transcription factor-level as they relate to the gene . Furthermore, this assay endpoint can be referred to as a secondary readout, because this assay has produced multiple assay endpoints where this one serves a background control function. To generalize the intended target to other relatable targets, this assay endpoint is annotated to the background measurement intended target family, where the subfamily is internal marker.
Human liver HepG2 cells are transiently transfected with multiple reporter transcription units (MRTUs) in 6-well plates using FuGene 6 reagent (Roche; 3 ml FuGene/1 mg DNA). The MRTU constructs are regulated by a cis-regulating element (promoter). […] A major difference between the CIS and TRANS system is that in CIS activities of endogenous TFs are measured, whereas the TRANS assay evaluates changes in activities of exogenous, chimeric NR-Gal4 proteins. […] At the end of 24 hour incubation, total RNA was isolated using TriZol reagent (Invitrogen). The isolated RNA is then reverse-transcribed using oligo(dT) primer and Mo-MLV reverse transcriptase (Invitrogen) with DNAse I (Ambion) treatment for 30 min. The one-tenth of the produced cDNA was amplified by PCR using Taq DNA polymerase (Invitrogen) and two reporter sequence-specific primers. The PCR products were fluorescently labeled by primer extension with 6-arboxyfluorescein (6-FAM) 5'-labeled reporter sequence-specific primer (2 min at 95 C, 20 s at 68 C and 10 min at 72 C) and these products were digested with 5U of HpaI (New England Biolabs) for 2h at 37 C. The fragments were purified using Qiaquick PCR columns (Qiagen), analyzed on an ABI 3130xL genetic analyzer (Applied Biosystems) with peak positions identified by using a set of X-rhodamine (ROX)-labeled MapMarker1000 molecular weight standards (BioVentures). The raw capillary electrophoresis data was processed using Attagraph software (Attagene).

Structure (SMILES) | outcome | AC50
Cc1cnccn1 | inactive | 
CC(C)(C)c1cc(CCC(=O)NCCCCCCNC(=O)CCc2cc(C(C)(C)C)c(O)c(C(C)(C)C)c2)cc(C(C)(C)C)c1O | inactive | 
CO[Si](CCCOCC1CO1)(OC)OC (stereo not given) | inactive | 
CC(C)=CCCC(C)O (stereo not given) | inactive | 
CC(=O)CCC(C)C | inactive | 
C=CC(=O)OCC(F)(F)C(F)(F)C(F)(F)COC(=O)C=C | inactive | 
CN(C)C(C)(C)CO | inactive | 
O=C1OC(=O)c2ccc3c4c(ccc1c24)C(=O)OC3=O | inactive | 
CC(O)C#CC(C)O (stereo not given) | inactive | 
CC(=O)c1ccccc1N | inactive | 
CC(C)OC=O | inactive | 
FC(F)(F)C(F)(F)C(F)(F)C(F)(F)C(F)(F)C(F)(F)C(F)(F)CCI | inactive | 
CCN(CC)c1ccc(C=O)cc1 | inactive | 
O=C(Cl)C(F)(F)C(F)(F)C(F)(F)C(F)(F)C(F)(F)C(F)(F)F | inactive | 
O=S(=O)(OCC(F)(F)F)C(F)(F)C(F)(F)C(F)(F)C(F)(F)F |  | 150 µM (active)
OC(O)C(F)(F)C(F)(F)F | inactive | 
OCC1CCCO1 (stereo not given) | inactive | 
OCC(F)(F)C(F)(F)C(F)(F)C(F)(F)C(F)(F)C(F)(F)CO | inactive | 
C[Si](Cl)(Cl)CCC(F)(F)C(F)(F)C(F)(F)C(F)(F)C(F)(F)C(F)(F)F | inactive | 
C=CC(=O)OCCC(F)(F)C(F)(F)C(F)(F)C(F)(F)F | inactive | 

Structure (SMILES) | outcome | AC50
Nc1cccnc1N | inactive | 
CNS(=O)(=O)C(F)(F)C(F)(F)C(F)(F)C(F)(F)C(F)(F)C(F)(F)C(F)(F)C(F)(F)F | inactive | 
O=S(=O)(O)CCC(F)(F)C(F)(F)C(F)(F)C(F)(F)F | inactive | 
OCC(F)(F)C(F)(F)C(F)(F)CO | inactive | 
O=S(=O)(Cl)C(F)(F)C(F)(F)C(F)(F)C(F)(F)C(F)(F)C(F)(F)C(F)(F)C(F)(F)F | inactive | 
OCCCc1cccnc1 | inactive | 
O=S(=O)(O)c1ccc(Cl)cc1 | inactive | 
CC1=CCC(=O)O1 | inactive | 
CC(C)Nc1ccc(NC(C)C)c2c1C(=O)c1ccccc1C2=O | inactive | 
C[C@]12CC[C@H]3C(=CCc4cc(O)ccc43)[C@@H]1CCC2=O | inactive | 
CC1CCCCC1 | inactive | 
C=CCOC(=O)CC(C)C | inactive | 
OCCCC(F)(F)C(F)(F)C(F)(F)C(F)(F)C(F)(F)C(F)(F)C(F)(F)C(F)(F)F | inactive | 
Oc1ccc2c(c1)CCC2 | inactive | 
CN(C(=O)C(F)(F)C(F)(F)C(F)(F)F)[Si](C)(C)C | inactive | 
NC(=O)C(F)(F)C(F)(F)C(F)(F)C(F)(F)C(F)(F)C(F)(F)C(F)(F)F | inactive | 
O=C(O)CCC(F)(F)C(F)(F)C(F)(F)F | inactive | 
Oc1ccc(C2(c3ccc(O)c(C4CCCCC4)c3)CCCCC2)cc1C1CCCCC1 |  | 17.9 µM (active)
N#CCCOCCC#N | inactive | 
NC(=O)C(F)(F)C(F)(F)C(F)(F)F | inactive | 
